From PubChem BioAssay
Activity calls are given as the source filed them.

biological target: Homeobox protein Hox-A13 (Mus musculus) (UniProt Q62424); assay: inhibitors of HoxA13-DNA binding, primary screen, biochemical, fluorescence polarization, labeled oligonucleotide (AID 1185); conditions: 15 min, higher = more signal, called active from +8 up or from −8 down
Sequence (Q62424 whole entry, looked up): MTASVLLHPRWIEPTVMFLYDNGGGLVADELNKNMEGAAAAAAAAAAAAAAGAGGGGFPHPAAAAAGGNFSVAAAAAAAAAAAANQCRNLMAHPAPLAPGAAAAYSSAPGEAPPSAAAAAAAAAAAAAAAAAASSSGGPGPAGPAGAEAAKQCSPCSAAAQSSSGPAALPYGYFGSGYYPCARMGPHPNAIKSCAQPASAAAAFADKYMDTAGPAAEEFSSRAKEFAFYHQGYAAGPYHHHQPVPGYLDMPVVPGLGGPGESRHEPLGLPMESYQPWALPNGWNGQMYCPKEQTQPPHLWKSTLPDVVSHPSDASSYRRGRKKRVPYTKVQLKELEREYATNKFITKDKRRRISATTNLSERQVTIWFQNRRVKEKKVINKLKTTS

z-score, inactive:
CO[C@@H]1COC(=O)[C@@H](C)COC(=O)[C@@H](C)NC(=O)CC=C[C@@H]1C -0.701
CCOC(=O)[C@H](CC(C)C)NC(=O)CCC1CC(OC(=O)NCc2cccc3ccccc23)CC2(CCCC(COC(=O)NCCc3ccc(Cl)cc3)O2)O1 (stereo partly specified) -4.02
COc1ccc(O[C@@H]2[C@H](O)CO[C@@H]2C=Cc2ccccc2)cc1 -0.162
O=C1C2=CC[C@H]3C(=O)N(c4cccc(Oc5ccccc5)c4)C(=O)[C@H]3[C@H]2[C@H](O)[C@@H]2O[C@H]12 -2.99
O=C1C=C[C@@H](O)[C@@H]2[C@@H]3C(=O)N(C[C@@H]4CCCO4)C(=O)[C@@H]3CC[C@@H]12 0.112
CO[C@H]1COC(=O)[C@H](C)NC(=O)CC=C[C@@H](C)[C@H](OC)COC(=O)[C@@H](OCc2ccccc2)C=C[C@@H]1C -0.22
CCOC(=O)[C@H](CC(C)C)NC(=O)CCC1CC(OC(=O)NCCc2ccc(F)cc2)CC2(CCCC(COC(=O)NCCc3ccc(Cl)cc3)O2)O1 (stereo partly specified) -6.52
CCOC(=O)[C@H](CC(C)C)NC(=O)CCC1CC(OC(=O)NCc2cccc3ccccc23)CC2(CCCC(COC(=O)NCCOc3ccccc3)O2)O1 (stereo partly specified) -3.36
COC(=O)CC=C[C@@H](C)[C@@H](C=NO[C@@H]1O[C@H](COC(C)=O)[C@@H](OC(C)=O)[C@H](OC(C)=O)[C@H]1OC(C)=O)OC -2.16
CCOC(=O)NN=C1C[C@@H](O)[C@@H](O)[C@@H]2[C@@H]3C(=O)N(Cc4ccccc4)C(=O)[C@@H]3CC[C@H]12 -1.48
Cc1cc2c(nc1C)CCCN2CC(O)CN1CCCc2nc(C)c(C)cc21 -3.33
COc1ccc(COC(=O)NN=C2C[C@@H](O)[C@@H](O)[C@@H]3[C@@H]4C(=O)N(C5CCCCC5)C(=O)[C@@H]4CC[C@H]23)cc1 -5.48
COC(=O)CC=C[C@@H](C)[C@@H](C=NOCC[C@@H]1C=C[C@H](OC(C)=O)[C@@H](COC(C)=O)O1)NS(=O)(=O)c1ccc(C)cc1 -5.32
CO[C@@H]1C=CCC(=O)N2CCC[C@H]2C(=O)OC[C@@H](C)C(=O)OC[C@H]1C 0.772
C=CC[C@@H]1C=C[C@H](ON=C(C)CCC(=O)OC[C@H]2O[C@H](C#Cc3ccccc3)C=C[C@@H]2Oc2ccc(C)cc2)[C@@H](CO)O1 -4.14
CC(CCC(=O)OC[C@H]1O[C@H](C#Cc2ccccc2)C=C[C@@H]1Oc1ccc(C)cc1)=NO[C@H](C)c1cn([C@H](CO)Cc2ccccc2)nn1 -2.88
CON=CC[C@@H]1C=C[C@H](OC(C)=O)[C@@H](COC(C)=O)O1 0.463
CO[C@@H]1COC(=O)CC=C[C@@H](C)[C@@H]2C=C[C@H](O)[C@@H](COC(=O)CC=C[C@H]1C)O2 -2.1
CCCCC#C[C@@H]1C=C[C@H](OC(C)=O)[C@@H](COC(C)=O)O1 -4.35
C#CCCCON=C1C[C@@H](O)[C@@H](O)[C@@H]2[C@@H]3C(=O)N(c4cccc(Oc5ccccc5)c4)C(=O)[C@@H]3CC[C@H]12 0.303
Cn1c(=O)n2n(c1=O)[C@H]1[C@H](O)[C@@H]3O[C@@H]3C(=NOCc3ccccc3)[C@H]1CC2 -2.35
CCOC(=O)C1=NO[C@]2(C=C(Br)C3(OCCCO3)[C@H]3O[C@H]32)C1 0.136
Cc1ccc(S(=O)(=O)NC(CCc2ccccc2)CC(=O)C(C)(C)C)cc1 (stereo unspecified) -3.68
O=C1CCCC=C1C(O)CCCCBr (stereo unspecified) -5.96
C[C@@H](c1ccccc1)N1C(=O)[C@H]2[C@H]3[C@H](O)[C@H](O)CC(=NO[C@@H]4O[C@H](CO)[C@@H](O)[C@H](O)[C@H]4O)[C@@H]3CC[C@H]2C1=O 0.174
C#CCCCON=C1C[C@@H](O)[C@@H](O)[C@@H]2[C@@H]3C(=O)N(c4ccc(F)cc4F)C(=O)[C@@H]3CC[C@H]12 -0.42
C#CCCCON=C1[C@H]2CCn3c(=O)n(C)c(=O)n3[C@H]2[C@H](O)[C@@H]2O[C@H]12 0.292
CC(C)=CCCC(C)=CCON=C1C[C@@H](O)[C@@H](O)[C@@H]2[C@@H]3C(=O)N(C(C)(C)C)C(=O)[C@@H]3CC[C@H]12 0.263
CO[C@H]1COC(=O)CC=C[C@@H](C)[C@H](OC)COC(=O)[C@@H]2CCCN2C(=O)CC=C[C@@H]1C -0.438
CCOC(=O)NN=C1C[C@@H](O)[C@@H](O)[C@@H]2[C@@H]3C(=O)N(c4cccc(Oc5ccccc5)c4)C(=O)[C@@H]3CC[C@H]12 1.22
O=C1[C@H]2[C@H]3[C@H](O)[C@H](O)CC(=NOCc4ccccc4)[C@@H]3CC[C@H]2C(=O)N1c1ccc(F)cc1F 0.941
Cn1c(=O)n2n(c1=O)[C@H]1[C@H](O)[C@@H]3O[C@@H]3C(=O)[C@H]1CC2 0.336
CCCNC(=O)OC[C@H]1O[C@H](c2ccccc2)C=C[C@@H]1Oc1ccc(OC)cc1 -1.63
CC(C)CCN1CCc2nc(COc3ccccc3)c3c(c2C1)CO[C@@H](C)C3 -5.02

z-score, active:
CCN1C(=O)[C@@H]2[C@H]3C(=CC[C@@H]2C1=O)C1(OCCCO1)[C@H]1O[C@H]1[C@H]3O -10.9
CCN1C(=O)[C@H]2[C@H]3[C@H](O)[C@H](O)CC(=NOC[C@H]4O[C@H](c5ccccc5)C=C[C@@H]4Oc4ccc(OC)cc4)[C@@H]3CC[C@H]2C1=O -10.8
